Percent Effect data for 39 compounds are collected here from ChEMBL document CHEMBL3988442, “University of Dundee, Small-Polar-MMV Screening Library” (2021).

In the test the target is AMP-activated protein kinase, AMPK (Homo sapiens) (UniProt P54646+O43741+P54619+Q9UGJ0+Q9Y478+Q13131+Q9UGI9). Kind of test: AMP-dependent Kinase enzyme assay. An in vitro enzyme assay that detects ADP turnover that is directly proportional to AMPK activity. This uses naive AMPK that is activated during the assay with MK-8722. In kind it is functional. More on the design: scale not given: direction of the effect not stated beside the values. The conditions noted are these: 30 µM.
Take `CC(O)CN1CCN(Cc2coc(-c3ccccc3)n2)CC1` (centres undefined): the Percent Effect was -7.2%.

As to `Cc1nc2sccn2c1CN(CCCN(C)C)Cc1ccccn1`, the Percent Effect turned out to be 3.1%.

`FC(F)(F)c1ccnc(N2CCCN(Cc3ccccn3)CC2)n1`: the Percent Effect was -1.31%.

Take `COc1cccc2ccc(N3CCC(O)(c4ccc(C)cn4)CC3)nc12`: the Percent Effect turned out to be 11.8%.

On to `CN(C)C(CNC(=O)CCNC(=O)OCC(F)(F)F)c1ccsc1` (centres undefined), for which the Percent Effect is 3.22%.

Turning to `CC(C)(CN1CCC2(CCCNC2)C1)N1CCOCC1` (centres undefined), the Percent Effect was -0.439%.

As to `Cc1cc(C)c2cc(C(=O)N3CCNC(=O)C3)[nH]c2c1`, the Percent Effect was found to be 1.52%.

Turning to `COc1nc(C)ccc1CNC(=O)NC(c1ncc(C)s1)C1CC1` (centres undefined), the Percent Effect is -2.14%.

As to `CC(C)c1noc(C(C)N2CCN(Cc3nc4ccccc4[nH]3)CC2)n1` (centres undefined), the Percent Effect was -0.358%.

Turning to `Cn1cc(N2CCN(c3ccc(C#N)cc3Br)CC2=O)cn1`, the Percent Effect was -4.14%.

For the compound `CCN(C(=O)Cn1cc(Cl)cn1)c1ccccc1`, the Percent Effect was -10.4%.

For the compound `Cc1c(CN2CCCCC2)c(O)n(CCO)c(=O)c1C#N`, the Percent Effect was -415%.

Take `COC(=O)c1sc(C(NC(=O)c2ccccc2)C2CC2)nc1C` (centres undefined): the Percent Effect is -2.15%.

In the case of `CCc1ccsc1C(=O)NC(C#N)CC` (centres undefined), the Percent Effect was 2.87%.

For `CSc1ccc(CNC2CCCc3c2cnn3C)cc1` (centres undefined), the Percent Effect was 7.44%.

As for `O=C(C1CNCCN1C(=O)CCOc1ccccc1)N1CCOCC1` (centres undefined), the Percent Effect is 13%.

As to `Cc1nc(C(NC(=O)CN(C)C(C)C)c2ccccc2F)no1` (centres undefined), the Percent Effect is -4.35%.

For `CN(C(=O)c1cccc(C#N)c1)c1nnc(C2CCOC2)s1` (centres undefined), the Percent Effect was found to be 5.31%.

`CCn1cnnc1CCNC(=O)c1ccc(Br)cc1F`: the Percent Effect is -0.992%.

Take `Cc1ccsc1C(=O)NCc1ccnc(C2CCCOC2)n1` (centres undefined): the Percent Effect is 11.8%.

In the case of `COCCCN1CC2(CCCN(CCn3cc(Cl)cn3)C2)CCC1=O` (centres undefined), the Percent Effect is 5.56%.

As for `CCC(=O)Nc1ccc(F)cc1OC`, the Percent Effect was -10.1%.

As for `Cc1nc2c(c(NCC(=O)NC(C)C)n1)Cc1ccccc1OC2`, the Percent Effect was 5.96%.

For `N#CCCN(CCC#N)C(=O)c1cccc(N2CCNC2=O)c1`, the Percent Effect was -2.85%.

Consider `COc1ccc(C(C)NCCC(N)=O)cc1F` (centres undefined), for which the Percent Effect is -6.1%.

On to `CCOC(=O)N1CCC(NC(=O)c2cccc(C3CCCNC3)c2)CC1` (centres undefined), for which the Percent Effect amounted to 7.59%.

For the compound `COc1nc2c(cc1C(=O)NC(C)Cc1cnccn1)CCC2` (centres undefined), the Percent Effect is -1.98%.

On to `O=C1NCCCN1Cc1nc(-c2ccc(N3CCCCC3)cc2)no1`, for which the Percent Effect was 3.5%.

Take `COCCN(Cc1cnn(C)c1)c1nc2c(s1)c(C)nn2C`: the Percent Effect was -0.701%.

Regarding `COc1ccc(S(=O)(=O)C2CCN(C(=O)c3cc(C)cs3)CC2)cc1`, the Percent Effect came out at 2.13%.

`COc1cccc(CCC(=O)Nc2cnc3c(c2)c(C)nn3C)c1OC`: the Percent Effect turned out to be 5%.

Take `CNS(=O)(=O)c1c(C)sc2ccccc12`: the Percent Effect came to 7.5%.

For `COC(=O)c1ccc(NC(=O)CCNCc2ccco2)cc1`, the Percent Effect turned out to be 2.04%.

For the compound `COC(=O)C1CCN(C(=O)Cn2nc(C)nc2-c2ccccc2)CC1`, the Percent Effect was -7.76%.

Regarding `Cc1noc(CN(C)c2nc(-c3ccco3)nc3c2CCN(C)CC3)n1`, the Percent Effect is 3.37%.

Consider `CC(c1nnc(-c2ccccc2)o1)N1CCC(Nc2ccccc2)CC1` (centres undefined), for which the Percent Effect is 4.64%.

With `Cc1nnc(CN(C)CC(=O)N2CCCN(C3CCCC3)CC2)n1C`, the Percent Effect was -11.4%.

As to `CS(=O)(=O)CCCNc1cccc(COC2CCCCC2)c1`, the Percent Effect is -2.55%.

As for `CCOCCC(=O)NC(c1noc(C)n1)c1ccccc1F` (centres undefined), the Percent Effect was found to be 1.15%.
